SW480 rereplic = A quantitative high throughput screen for small molecules that induce DNA re-replication in SW480 colon adenocarcinoma cells. SW480 DNA re-replication, Hoechst DNA content imaging, 48 h. Potency, µM (top dose mostly 46.1 µM), inactives show at the top dose re-replication activation, actives largely listed as activators. 1.8% of 340,000 active. AID 624297, 2012; note: potency is the fitted concentration of half-maximal effect; % of control where 0% means no effect; nearly all actives have a fitted effect of over 55% in size
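DNA re-replication was detected as more nuclei of elevated Hoechst intensity after 48 hr exposure to compound (23 nL pinned per well of 250 cells).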
MCF10A rereplic = A quantitative high throughput screen for small molecules that induce DNA re-replication in MCF 10a normal breast cells; MCF 10A DNA re-replication, Hoechst nuclear intensity, 48 h; Potency, µM (series often up to 46.1 µM), without a hit: top-dose activity, positive = re-replication, actives largely listed as activators; 2.9% of 350,000 active; note: potency is the fitted concentration of half-maximal effect; % of control where 0% means no effect; nearly all actives have a fitted effect of over 50% in size
KB-3-1 tox = qHTS assay for MDR1-selective chemotherapeutics: Primary screen using the parental adenocarcinoma cell KB-3-1. KB-3-1 viability, CellTiter-Glo ATP luminescence, 72 h. Potency, µM (doses to about 46.1 µM), hits mostly cytotoxic. 1.4% of 400,000 active. AID 1347075, 2019; note: potency is the fitted concentration of half-maximal effect; % is set by controls: 0 for no effect and ±100 for the full control effect; nearly all actives have a fitted effect of over 60% in size
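Cells are dispensed, compounds pinned in, plates held at 37 °C for 72 h, then CellTiter-Glo is added and luminescence read after 10 minutes. Cell line: parental KB-3-1 in phenol-red-free DMEM, 10% FBS.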
DRD3 antagonist = qHTS of D3 Dopamine Receptor Antagonist: qHTS; D(3) dopamine receptor (Homo sapiens), P35462; D3R cells, DiscoveRx beta-arrestin luminescence, antagonist mode; stronger effect = lower value; max response, negative = inhibition, %; 2.5% of 360,000 active; in the data active = max response below about -50%; inconclusive = no clear call, values can overlap the other calls; note: % is set by controls: 0 for no effect and ±100 for the full control effect
Target sequence (P35462 whole entry, looked up): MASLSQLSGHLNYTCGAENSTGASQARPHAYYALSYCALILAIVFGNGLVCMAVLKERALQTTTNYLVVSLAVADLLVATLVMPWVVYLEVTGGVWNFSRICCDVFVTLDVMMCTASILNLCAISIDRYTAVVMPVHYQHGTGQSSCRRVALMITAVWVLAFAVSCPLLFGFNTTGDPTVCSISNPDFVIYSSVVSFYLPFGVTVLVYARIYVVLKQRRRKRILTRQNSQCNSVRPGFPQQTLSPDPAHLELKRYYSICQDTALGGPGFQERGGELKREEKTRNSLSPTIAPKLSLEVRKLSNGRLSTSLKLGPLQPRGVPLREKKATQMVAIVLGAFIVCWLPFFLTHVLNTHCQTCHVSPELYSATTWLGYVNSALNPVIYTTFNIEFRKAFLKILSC
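Cells expressing the human receptor were seeded at 1500 cells/well, incubated overnight at 37 degrees C in 5% CO2, then exposed to library compounds with dopamine controls for 90 minutes at 37 degrees C before luminescent detection.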
DRD3 agonist = qHTS of D3 Dopamine Receptor Agonist: qHTS. 0.58% of 410,000 active. D3R DiscoveRx beta-arrestin cells, luminescence, 90 min. max activation, %. AID 652048, 2013; in the data active = max activation above about 30%; note: 0% is about no effect
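Agonist mode: compounds and dopamine controls were applied to plated cells for 90 min at 37 degrees C after an overnight attachment at 1500 cells/well. Luminescent read-out followed 30 - 60 minutes at room temperature with DiscoveRx detection reagent.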
KB-V1 MDR tox = qHTS assay for MDR1-selective chemotherapeutics: Primary screen using the drug-selected MDR subline cells KB-V1. KB-V1 MDR cells viability, CellTiter-Glo, 72 h. Potency, µM (doses to about 46.1 µM), hits mostly cytotoxic. 3.4% of 400,000 active; note: potency is the fitted concentration of half-maximal effect; % is set by controls: 0 for no effect and ±100 for the full control effect; nearly all actives have a fitted effect of over 60% in size
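Potencies derive from concentration-effect curves fitted to normalized luminescence (CellTiter-Glo) of KB-V1 cells treated for 72 h at 37 degrees C in phenol-red-free DMEM containing 10% FBS.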
* hit, by the source's call; i = inactive; ? = inconclusive; · = not tested or not shown. Only some compounds are listed: those with a hit (about 8.9% of all), similar ones and a draw of the others. Unless noted, calls come from the whole dose curve; as a rule, active = well fitted curve in the direction sought with a large enough effect; inconclusive = small, poorly fitted or top-dose-only effect, or another doubt; inactive = no such curve, though single readings can be large; an effect the other way counts as inactive or inconclusive.

SMILES	SW480 rereplic	MCF10A rereplic	KB-3-1 tox	DRD3 antagonist	DRD3 agonist	KB-V1 MDR tox
COc1cc(C(=O)Nc2cc(-c3ccccc3)[nH]n2)cc(OC)c1OC	11%	27%	?	18	-14	18µM*
Cc1nc(-c2ccccc2)nc2[nH]c(C(C)C)cc(=O)c12	4%	9.2µM*	i	9	-3	?
Cc1ccc(S(=O)(=O)N2CCC(C(=O)N/N=C/c3cccnc3)CC2)cc1	0%	2%	i	-18	-5	i
O=C(NC1CC1)c1sc2cc(Cl)ccc2c1Cl	-2%	6%	i	9	4	?
COc1ccc(OCCCC(=O)Nc2ccc3c(c2)OCCO3)cc1	27%	21µM*	i	-8	6	?
COc1ccc(N2C(=O)C3ON(C4SC(=S)N(C)C4(C)C)C(c4ccc([N+](=O)[O-])cc4)C3C2=O)cc1 (stereo not drawn)	-4%	-1%	i	-65*	-8	i
Cc1ccc(NC(=S)NNC(=O)c2c([N+](=O)[O-])c(C)nn2C)cc1	7%	-3%	i	-20	-22	i
O=C(Nc1ccc2c(c1)OCCO2)Nc1nnc(-c2ccncc2)s1	·	·	i	·	·	i
O=S(=O)(Nc1ccc(-c2ccc(N3CCCC3)nn2)cc1)c1ccccc1Cl	·	·	i	·	16	i
O=C(CCN1C(=O)/C(=C\c2ccccc2F)SC1=S)N1CCCCC1	?	?	10µM*	13	8	?
CCOC(=O)CC(NC(=O)CCc1c(C)nc2c(-c3ccccc3)c(C)nn2c1C)c1ccc(C)cc1 (stereo not drawn)	·	·	i	·	6	i
Cc1nc2[nH]c(=S)n(C)c(=O)c2nc1C	26µM*	0%	i	0	-4	i
CCOC(=O)CNc1nc(C(C)(C)C)nc2c1nnn2Cc1ccccc1Cl	1%	?	?	33	3	5.8µM*
Cc1ccc(S(=O)(=O)N2CCN(CC(=O)NC3CCCc4ccccc43)CC2)c(C)c1 (stereo not drawn)	?	21%	i	-7	-28	4.1µM*
CC1CCN(S(=O)(=O)c2ccc(NC(=O)CN3CCN(c4ccccc4)CC3)cc2)CC1	7%	4%	i	12	110*	i
O=S(=O)(NN=C1CCCCCCC1)c1ccccc1	·	·	i	-4	-2	i
CCCCN(CCCC)S(=O)(=O)c1ccc2oc(C(=O)NCc3ccccc3)c(C)c2c1	·	·	i	·	-3	i
CCNC(=O)C(=O)c1c(-c2ccccc2)[nH]c2ccccc12	-2%	0%	i	-4	2	?
CCOC(=O)CNC(=O)N1CCc2ccc(NC(=O)c3ccccc3Cl)cc2C1	-21%	7.3µM*	i	-26	-10	?
COc1ccc(C2CC(c3ccccc3C(F)(F)F)=NN2c2ccc(S(N)(=O)=O)cc2)cc1 (stereo not drawn)	0.73µM*	1.8µM*	?	3	-1	?
COc1cccc(CN2CCN(C3CCN(c4cccc(C)c4C)CC3)CC2CCO)c1 (stereo not drawn)	?	15%	i	-4	29	i
CCN(CC)CCCn1c(=S)[nH]c2ncccc2c1=O	-17%	2%	i	-53*	-11	i
COc1ccc2nc3n(c(=O)c2c1)-c1cc2ccccc2cc1C(=O)NC3Cc1ccc(O)cc1 (stereo not drawn)	·	·	i	-30	-2	i
CCOC(=O)c1c(-c2ccccc2)csc1NC(=S)NC	?	18µM*	i	1	-4	i
Cc1ccc(C(=O)N2CCCCCC2)cc1S(=O)(=O)N1CCOCC1	-1%	1%	i	20	3	i
SMILES	SW480 rereplic	MCF10A rereplic	KB-3-1 tox	DRD3 antagonist	DRD3 agonist	KB-V1 MDR tox
O=C(Nc1ccccc1N1CCOCC1)C1CCN(S(=O)(=O)c2ccccc2F)CC1	-142%	-2%	i	19	2	8.2µM*
CCCS(=O)(=O)c1nc(S(=O)(=O)c2ccc(C)cc2)c(N2CCN(CCO)CC2)s1	-2%	-3%	i	-91*	-6	i
CSc1ccc(CN2CCC(C)(Oc3ccc(C(C)=O)cc3)C2)cc1 (stereo not drawn)	·	·	i	-69*	-9	i
Cc1sc2nc(C3CC3)nc(SCC(=O)N3c4ccccc4CC3C)c2c1C (stereo not drawn)	15µM*	9.2µM*	i	54	42*	5.8µM*
CCn1c(C)c(C)c2cc(C(=O)NCc3ccc(OC)cc3OC)ccc21	·	·	i	·	-5	i
O=C(c1cnn2c1NC(c1ccco1)CC2C(F)(F)F)N1CCN(c2cccc(Cl)c2)CC1 (stereo not drawn)	?	7.3µM*	?	14	7	?
Cc1cc(C)n(-c2nnc(C)n2/N=C/c2ccco2)n1	2%	11%	i	0	-1	i
Cc1ccc(-n2c(CCc3nc4ccccc4[nH]3)n[nH]c2=S)cc1	3%	0%	i	-51*	-19	i
CCc1nn(CC(=O)NC(C)c2ccccc2)c(=O)c2cc3sccc3n12 (stereo not drawn)	·	·	i	·	-18	i
Cc1cc(NC(=O)CSc2nc(-c3cccc(F)c3)nc3c2c(=O)n(C)c(=O)n3C)no1	·	·	i	·	-7	i
CCN(C(=O)c1oc2ccc(S(=O)(=O)N3CCCCCC3)cc2c1C)c1ccccc1	·	·	26µM*	·	-23	i
CCCN=C(C)c1c(-c2ccccc2)[nH]n(-c2nc3ccccc3s2)c1=O	11%	27%	i	22	4	8.2µM*
COc1ccc(CNC(=O)c2cc(C3CC3)nc3c2cnn3C(C)C)cc1	-6%	2%	i	10	-14	i
Cc1nn(-c2ccccc2)c2nc(-c3ccco3)cc(C(=O)O)c12	0%	?	i	-52*	6	i
O=c1[nH]cnc2sc(-c3ccccc3)cc12	-16%	2%	i	-13	-7	i
CCCn1nc([N+](=O)[O-])c(C(C#N)c2nc3ccccc3s2)c(Cl)c1=O (stereo not drawn)	1.3µM*	?	?	?	-1	5.8µM*
O=S1(=O)c2ccccc2N(Cc2ccccc2F)c2ccccc21	·	·	i	·	-9	i
FC(F)(F)c1ccc(Cl)c(-n2c(-c3cc(C4CC4)[nH]n3)n[nH]c2=S)c1	-4%	-1%	i	-15	-3	i
O=C(COC(=O)c1c2c(nc3ccccc13)/C(=C/c1ccco1)CC2)NC1CCCC1	13µM*	7.3µM*	i	11	8	16µM*

Screens as filed in PubChem BioAssay.
